This note sets out measurements from PubChem BioAssay.

Calls of active or inactive are those of the source. How the calls were made is not given here.

Usually inhibition stands for the relative decrease from the control value, in per cent.

Pantothenate synthetase (Mycobacterium tuberculosis (strain ATCC 25618 / H37Rv)), sequence (P9WIL5 whole entry, looked up): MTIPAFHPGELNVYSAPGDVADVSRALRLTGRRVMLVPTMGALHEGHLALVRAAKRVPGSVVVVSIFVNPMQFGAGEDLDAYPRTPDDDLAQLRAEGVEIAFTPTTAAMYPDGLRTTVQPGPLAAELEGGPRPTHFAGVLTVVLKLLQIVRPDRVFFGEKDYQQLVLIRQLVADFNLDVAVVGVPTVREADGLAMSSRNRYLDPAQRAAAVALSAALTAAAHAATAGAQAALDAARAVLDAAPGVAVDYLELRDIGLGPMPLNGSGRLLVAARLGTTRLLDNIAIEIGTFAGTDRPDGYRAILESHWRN

The test concerns the target Pantothenate synthetase (Mycobacterium tuberculosis (strain ATCC 25618 / H37Rv)) (UniProt P9WIL5). Put plainly: Coupled enzyme confirmation of inhibitors against recombinant Mtb PanC (AID 375).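 Further: 0% = full reaction with vehicle and 100% = no enzyme background.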 The conditions noted are these: coupled enzyme assay; at 10 µM, hits give high values.
On to `Cc1nc2ccccc2c2oc(C(=O)NCCN3CCCCC3C)cc12` (stereo not given), for which the inhibition was 0% (inactive).
Under `COc1ccccc1N1CCN(C(=O)c2ccc3nc(-c4ccco4)c(-c4ccco4)nc3c2)CC1` stands 9% (inactive).
Regarding `Cc1ccc(S(=O)(=O)NCCSc2nnnn2-c2ccc(C(N)=O)cc2)cc1`, the inhibition is 0% (inactive).
Under `COc1cc2cc(C(c3nnnn3C3CCCC3)N(C)C3CCCCC3)c(=O)[nH]c2cc1OC` (stereo not given) stands 9% (inactive); under `COc1ccc(S(=O)(=O)N(C)CC(=O)N2CCCCC2)cc1Cl`, 0% (inactive); under `C=CCn1cnc2c(c1=O)c1nc3ccccc3nc1n2-c1ccc(C)cc1`, 0% (inactive).
Under `Cc1ccc(S(=O)(=O)N2CCOCC2)cc1C(=O)OCC(=O)N1CCc2ccccc2C1` stands 0% (inactive).
Next, `CCCc1nc2ccccc2c2nc(N)nn12`: 5% (inactive); `CCc1cccc(NC(=O)C2CCCN(S(=O)(=O)c3c(C)[nH]c(=O)[nH]c3=O)C2)c1` (stereo not given): 4% (inactive); `CC(C)(C)C(=O)OCC1OC(n2cnc(C(N)=O)n2)C(O)C1O` (stereo not given): 3% (inactive).
For the compound `CSCSC1=C(C#N)C(c2ccc(Cl)cc2)C(C(C)=O)=C(C)N1` (stereo not given), the inhibition is 0% (inactive).
Next, `Nc1nnc(-c2cc3ccccc3oc2=O)s1`: 8% (inactive); `COc1ccccc1-n1c(SCC(=O)Nc2ccc3c(c2)OCO3)nc2c(c1=O)SCC2`: 0% (inactive); `Cc1cccc(N2CCN(S(=O)(=O)c3ccc4c(c3)CCC(=O)N4)CC2C)c1` (stereo not given): 6% (inactive).
Next, `CC(NC(=O)c1ccccc1NC(=O)c1ccco1)C(=O)O` (stereo not given): 0% (inactive); `COC(=O)c1cc(Br)c(=O)n(CCN2CCOCC2)c1`: 0% (inactive).
As for `COc1ccc(CNC(=O)Cn2nc(C(F)(F)F)c3c2CCC3)cc1`, the inhibition is 3% (inactive).
Next, `Cc1c(NC(=O)c2cnn3c2NC(c2ccco2)CC3C(F)(F)F)c(=O)n(-c2ccccc2)n1C` (stereo not given): 9% (inactive).
Next, `Cc1nc(-c2cccc(-c3noc(C)n3)c2)no1`: 0% (inactive).
For the compound `O=C(c1ccccc1)c1ccncc1`, the inhibition is 10% (inactive).
In the case of `O=S(=O)(c1ccccc1)N(Cc1nc(-c2ccccc2)no1)C1CCCCC1`, the inhibition was 0% (inactive).
`COc1ccc(CN(CCN(C)C)c2ccccn2)cc1`: the inhibition was 4% (inactive).
Under `c1ccc(-c2cc(-c3nc(-c4ccccn4)no3)c3ccccc3n2)cc1` stands 0% (inactive).
Turning to `CCOc1ccc(N(CC(=O)OC)S(=O)(=O)c2ccc(OC)c(OC)c2)cc1`, the inhibition is 0% (inactive).
Regarding `C=CCOc1ccc(CN(C)CC(=O)N(CC(C)C)c2c(N)n(CC(C)C)c(=O)[nH]c2=O)cc1`, the inhibition was 0% (inactive).
Next, `COCc1cc(C)c2c(N)c(C#N)sc2n1`: 1% (inactive); `CC1(C)CC(=O)C2=C(C1)Nc1ccccc1N=C2`: 0% (inactive).
As to `CC(=O)Nc1ccc(S(=O)(=O)Nc2nc3c(s2)CCCC3)cc1`, the inhibition is 2% (inactive).
Regarding `CCOc1ccc2[nH]c(C)cc(=O)c2c1`, the inhibition is 0% (inactive).
Under `O=C(O)c1cccc(CN2C(=O)SC(Nc3ccccc3)C2=O)c1` (stereo not given) stands 4% (inactive); under `COc1ccc(S(=O)(=O)NC2CCCCC2)c(C)c1C`, 4% (inactive); under `N=c1c(C(=O)NCc2ccc(F)cc2)cc2c(=O)n3ccccc3nc2n1CCCN1CCOCC1`, 0% (inactive).
With `CSCCC(NC(=O)c1ccco1)C(=O)OC(C)C(=O)NC(=O)NC1CCCCC1` (stereo not given), the inhibition was 0% (inactive).
Next, `c1ccc(CCn2nnnc2C(c2cccs2)N2CCOCC2)cc1` (stereo not given): 1% (inactive).
For `O=S(=O)(NCCc1ccccn1)c1cccs1`, the inhibition is 3% (inactive).
Under `Cc1nc2ccccc2c2oc(C(=O)NCc3ccccn3)cc12` stands 2% (inactive).
As for `Nc1nc2n(n1)C(c1cccc(Br)c1)CC(c1ccccc1)N2` (stereo not given), the inhibition was 0% (inactive).
Under `CCC(=O)N1CCc2cc(S(=O)(=O)CCC(=O)Nc3ccc(C)c(F)c3)ccc21` stands 0% (inactive); under `c1ccc(-c2noc(-c3cccnc3)n2)nc1`, 0% (inactive).
Under `COc1ccc(OCC(=O)N2CCN(C(=O)Cc3ccccc3)CC2)cc1` stands 0% (inactive).
